Data: PubChem BioAssay AID1159580 (chemical genetic matrix, 2015)
Among all 5,500 compounds or so, about 2,000 (36%) were called active. About 18% were inconclusive and are not listed. Cut-off read from the data, not from the text of the source: active = normalized growth mostly below about 0.91 (no sharp cut-off); inconclusive = no clear call, values can overlap the other calls; inactive = mostly above about 0.92. This is one part of the list.

Experiment: chemical genetic growth profiling, strain panel (AID 1159580);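 note: tested at 20 µM; growth read once vehicle control cultures reached saturation at 30 °C; 1 = growth at the plate median or of vehicle wells; lower values mean less growth of the strain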
Conditions: S. cerevisiae deletion strains, growth OD
[1] = locus YDL101C, strain DUN1, stronger effect = lower value
[2] = locus YHR030C, strain SLT2, stronger effect = lower value

Measured: normalized growth

O=[N+]([O-])c1ccc(ON=C2CCCCC2)c([N+](=O)[O-])c1
inactive: locus YAR019C, strain CDC15, stronger effect = lower value 0.982 | locus YBL105C, strain PKC1, stronger effect = lower value 0.998 | locus YBR135W, strain CKS1, stronger effect = lower value 0.997 | locus YBR136W, strain MEC1, stronger effect = lower value 0.996 | locus YBR160W, strain CDC28, stronger effect = lower value 0.997 | locus YDL017W, strain CDC7, stronger effect = lower value 0.995 | locus YDL028C, strain MPS1, stronger effect = lower value 0.988 | locus YDL108W, strain KIN28, stronger effect = lower value 1 | locus YDL132W, strain cdc53, stronger effect = lower value 0.981 | locus YDL214C, strain PRR2, stronger effect = lower value 0.875 | locus YDR054C, strain cdc34, stronger effect = lower value 0.981 | locus YDR226W, strain ADK1, stronger effect = lower value 0.987 | locus YDR477W, strain SNF1, stronger effect = lower value 0.827 | locus YER123W, strain YCK3, stronger effect = lower value 0.722 | locus YER133W, strain GLC7, stronger effect = lower value 0.786 | locus YFL009W, strain cdc4, stronger effect = lower value 0.975 | locus YFL029C, strain CAK1, stronger effect = lower value 0.987 | locus YFR003C, strain YPI1, stronger effect = lower value 0.999 | locus YFR019W, strain FAB1, stronger effect = lower value 0.887 | locus YFR028C, strain CDC14, stronger effect = lower value 0.983 | locus YGR040W, strain KSS1, stronger effect = lower value 0.84 | locus YGR052W, strain FMP48, stronger effect = lower value 0.877 | locus YGR092W, strain DBF2, stronger effect = lower value 0.602 | locus YHR079C, strain IRE1, stronger effect = lower value 0.721 | locus YHR082C, strain KSP1, stronger effect = lower value 0.966 | locus YIL147C, strain SLN1, stronger effect = lower value 0.984 | locus YJL095W, strain BCK1, stronger effect = lower value 0.568 | locus YJL128C, strain PBS2, stronger effect = lower value 0.995 | locus YJL157C, strain FAR1, stronger effect = lower value 0.84 | locus YJR016C, strain ILV3, stronger effect = lower value 0.981 | locus YJR066W, strain TOR1, stronger effect = lower value 0.801 | locus YKL067W, strain YNK1, stronger effect = lower value 0.853 | locus YKL101W, strain HSL1, stronger effect = lower value 0.879 | locus YKL193C, strain SDS22, stronger effect = lower value 0.988 | locus YKL203C, strain TOR2, stronger effect = lower value 0.797 | locus YLR133W, strain CKI1, stronger effect = lower value 0.88 | locus YLR403W, strain SFP1, stronger effect = lower value 0.798 | locus YML070W, strain DAK1, stronger effect = lower value 0.852 | locus YMR001C, strain CDC5, stronger effect = lower value 0.989 | locus YMR205C, strain PFK2 (second series), stronger effect = lower value 0.865 | locus YMR277W, strain FCP1, stronger effect = lower value 0.989 | locus YNL006W, strain LST8, stronger effect = lower value 0.991 | locus YNL020C, strain ARK1, stronger effect = lower value 0.881 | locus YNL161W, strain CBK1, stronger effect = lower value 0.984 | locus YNL183C, strain NPR1, stronger effect = lower value 0.795 | locus YNL207W, strain RIO2, stronger effect = lower value 0.969 | locus YNL222W, strain SSU72, stronger effect = lower value 1 | locus YNL307C, strain MCK1 (second series), stronger effect = lower value 0.699 | locus YOL078W, strain AVO1, stronger effect = lower value 0.993 | locus YOL136C, strain PFK27, stronger effect = lower value 0.878 | locus YOR061W, strain CKA2, stronger effect = lower value 0.865 | locus YOR119C, strain RIO1, stronger effect = lower value 0.839 | locus YOR231W, strain MKK1, stronger effect = lower value 0.776 | locus YOR329C, strain SCD5, stronger effect = lower value 0.994 | locus YPL031C, strain PHO85, stronger effect = lower value 0.808 | locus YPL153C, strain RAD53, stronger effect = lower value 0.774 | locus YPL204W, strain HRR25, stronger effect = lower value 0.74 | locus YPL209C, strain IPL1, stronger effect = lower value 0.983 | locus YPR025C, strain CCL1, stronger effect = lower value 1 | locus YPR106W, strain ISR1, stronger effect = lower value 0.976 | locus YPR111W, strain DBF20, stronger effect = lower value 0.974 | strain NNK1, stronger effect = lower value 0.975 | strain TSCII, stronger effect = lower value 0.968
active: [1] 0.876 | locus YDR052C, strain DBF4, stronger effect = lower value 0.904 | [2] 0.608 | locus YHR205W, strain SCH9, stronger effect = lower value 0.448 | locus YJR066W, strain TOR1 (second series), stronger effect = lower value 0.429 | locus YKL048C, strain ELM1, stronger effect = lower value 0.783 | locus YLR113W, strain HOG1, stronger effect = lower value 0.749 | locus YPL256C, strain CLN2, stronger effect = lower value 0.765

O=[N+]([O-])c1ccc(S(=O)(=O)N2CCCCC2)cc1
inactive: locus YAL013W, strain DEP1, stronger effect = lower value 0.994 | locus YBR229C, strain ROT2, stronger effect = lower value 0.985 | locus YCL061C, strain MRC1, stronger effect = lower value 0.976 | [1] 0.977 | locus YDL134C, strain PPH21, stronger effect = lower value 1 | locus YDR150W, strain NUM1, stronger effect = lower value 0.962 | locus YEL061C, strain CIN8, stronger effect = lower value 0.978 | locus YGR078C, strain PAC10, stronger effect = lower value 1 | locus YGR229C, strain SMI1, stronger effect = lower value 1 | [2] 1 | locus YHR087W, strain rtc3, stronger effect = lower value 0.994 | locus YJL187C, strain SWE1, stronger effect = lower value 0.982 | locus YJR043C, strain POL32, stronger effect = lower value 0.992 | locus YJR075W, strain HOC1, stronger effect = lower value 0.985 | locus YKL190W, strain CNB1, stronger effect = lower value 1 | locus YLR039C, strain RIC1, stronger effect = lower value 1.01 | locus YLR058C, strain SHM2 (second series), stronger effect = lower value 0.997 | locus YLR085C, strain ARP6, stronger effect = lower value 0.925 | locus YLR262C, strain YPT6, stronger effect = lower value 1.03 | locus YML094W, strain GIM5, stronger effect = lower value 0.999 | locus YMR219W, strain ESC1, stronger effect = lower value 0.989 | locus YMR263W, strain SAP30, stronger effect = lower value 0.972 | locus YMR307W, strain GAS1, stronger effect = lower value 0.943 | locus YNL128W, strain TEP1, stronger effect = lower value 1 | locus YNL153C, strain GIM3, stronger effect = lower value 0.975 | locus YNL298W, strain CLA4 (second series), stronger effect = lower value 0.991 | locus YNL322C, strain KRE1, stronger effect = lower value 0.996 | locus YNR030W, strain Alg12, stronger effect = lower value 0.989 | locus YPL055C, strain LGE1, stronger effect = lower value 0.976 | locus YPL241C, strain CIN2, stronger effect = lower value 0.991 | locus YPR135W, strain CTF4, stronger effect = lower value 0.938
